Source: PubChem BioAssay
F508del corr – F508del CFTR correction, initial screen, CFBE line, single point. CFBE cells, YFP halide quenching; stimulated with forskolin plus potentiator P3; % fluorescence drop versus neutral controls. activity (quench increase), % at 7.58 µM. 350,000 compounds, 0.36% hits. AID 720511, 2013;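 active = mean added fluorescence quench of at least 8% versus neutral control, with both replicates also reaching 8%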;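 note: cells transiently co-express mutant CFTR-F508del with the halide-sensitive YFP; corrector assay measuring rescue of mutant channel to the surface after 24 h compound exposure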
Env fusion inh – inhibitors of HIV-1 Env-driven cell-cell fusion, primary screen, HeLa-JRFL effector, CEM21 target cells, luciferase | inhibition, % at 12.3 µM | 360,000 compounds, 1.1% hits | AID 651610, 2012;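 active = mean replicate inhibition score of at least 50 and every replicate individually at or above 50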;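 note: 0% = plate neutral controls and 100% = maraviroc near 300 nM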
PAX8 reporter – inhibitors of PAX8-driven TPO luciferase reporter, primary screen, RMG-I cells, single concentration | inhibition, % at 12.6 µM | 360,000 compounds, 1.2% hits | SteadyGlo, 24 h;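 active = mean replicate inhibition at least 60% with every replicate also reaching 60%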;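 note: luciferase light reporting Pax8 driven TPO promoter activity; plate controls were median of neutral control wells for no effect and mitoxantrone controls for full effect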
EWS-Fli block – EWS/Fli-driven NR0B1 reporter inhibitors, primary screen, A673 cells, NR0B1 luciferase, luminescence, MLPCN library; viability-normalised; inhibition, % at 12.6 µM; 350,000 compounds, 0.67% hits;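 active = mean inhibition of at least 50% after viability correction, with every replicate also passing that limit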;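 note: firefly luciferase signal divided by Alamar Blue viability fluorescence both relative to DMSO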
FXN GAA850 act – FXN promoter activators, primary screen, cell-based, luciferase luminescence, HEK293 lucGAA850; AID 540364, 2011; 360,000 compounds, 0.56% hits; activation, % at 6 µM; HEK293 lucGAA850 FXN promoter luciferase reporter, 24 h; percent of 10 µM SAHA response;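 active = activation above the average of all compounds screened plus 3 SD, cutoff fixed separately per campaign, cut at about 7.5% in these data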;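 note: 0% = DMSO wells and 100% = 10 µM SAHA wells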
GAA30 counter – GAA30 FXN promoter activators, confirmation, counter-screen for GAA850 frataxin promoter activator project, cell-based, luminescence, HEK293, lucGAA30, triplicate. AID 588350, 2011. 1,900 compounds, 66% hits. activation, % at 6 µM. shares compounds with FXN GAA850 act. HEK293 lucGAA30 FXN promoter luciferase, 24 h; DMSO = 0%, 5 µM ipriflavone = 100%;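 active = mean activation above the mean of solvent-only control wells plus 3 SD, cut at about 22% in these data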;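 note: counterscreen of GAA850 promoter hits where activity marks nonselective or luminescence artifacts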
GAA850 confirm – FXN GAA850 promoter activators in reporter cells, confirmation, cell-based, luminescence, HEK293 lucGAA850, triplicate; activation, % at 6 µM; 1,900 compounds, 86% hits; shares compounds with FXN GAA850 act; HEK293 lucGAA850 FXN promoter luciferase reporter, 24 h; 100% = activation by SAHA;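 active = mean activation above a set limit taken from the primary screen, cut at about 8% in these data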;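 note: 0% = DMSO wells and 100% = 10 µM SAHA wells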
Numbers without * were called inactive; u = inconclusive; x = not tested or not shown; [ ] = remark or other dose. Sampled rows, rich in hits. Any-hit rate of the full collection: about 2.5%.

SMILES	F508del corr	Env fusion inh	PAX8 reporter	EWS-Fli block	FXN GAA850 act	GAA30 counter	GAA850 confirm
CCOC(=O)CS(=O)(=O)c1nc(-c2ccccc2)cc(C(F)(F)F)n1	x	x	x	x	11*	-54	-23
CO[C@@H]1CN(C)C(=O)c2cc(NC(=O)C3CC3)ccc2OC[C@H](C)N(Cc2ccccc2)C[C@@H]1C	1	x	x	1	x	x	x
CCCC(=O)N1CC2(CCN(C(=O)NC(C)C)CC2)c2c(n(C)c3cc(OC)ccc23)[C@H]1CO	2	x	x	-1	x	x	x
Cc1cccc(/C=N/NC(=O)c2cccc([N+](=O)[O-])c2)n1	x	0	6	-6	12*	-39	11*
O=C(/C=C/c1ccc2c(c1)OCO2)Nc1nncs1	0	-19	-85	-82	2	x	x
CO[C@H]1CN(C)C(=O)c2cc(NC(C)=O)ccc2OC[C@@H](C)N(CCc2ccccc2)C[C@H]1C	1	x	x	19	x	x	x
CS(=O)(=O)c1nc(-c2ccc(F)cc2)cc(C(F)(F)F)n1	-1	-15	40	34	39*	23*	71*
C/C=C/c1cnc2c(c1)C(=O)N([C@@H](C)CO)C[C@@H](C)[C@H](CN(C)S(=O)(=O)c1cccs1)O2	-3	x	-2	1	x	x	x
COc1ccc(S(=O)(=O)N(Cc2ccccc2)Cc2nc3ccccc3c(=O)[nH]2)cc1	x	x	x	x	0	x	x
COc1cccc(N=Nc2ccc(O)c3ncccc23)c1	0	-179	48	-25	9.6*	-107	-33
Cc1cc2c(cc1C)N(CC(=O)N1CCCC1)C(=O)CC(c1ccccc1)=N2	x	-19	-26	x	7.8*	78*	22*
CCCNC(=O)N1C[C@@H](O)COC[C@H]2O[C@@H](CC(=O)NCc3ccncn3)CC[C@@H]21	-3	11[16.7 µM]	-16	5	x	x	x
Cc1ccc(/C=C/c2nc3ccccc3[nH]2)o1	0	-159	-122	-5	8.9*	114*	38*
C[C@@H]1CCCCO[C@@H](CN(C)Cc2ccc(Cl)c(Cl)c2)[C@H](C)CN([C@H](C)CO)C(=O)c2cc(NS(=O)(=O)c3cccs3)ccc2O1	-2	u	u	7	x	x	x
CO[C@H]1CN(C)C(=O)c2cc(NC(=O)Nc3ccc(Cl)cc3)ccc2OC[C@@H](C)N(C)C[C@@H]1C	-4	8[16.7 µM]	27	22	x	x	x
Nc1c(C(=O)c2ccc(Br)cc2)oc2ccccc12	x	-25	-44	-17	7.7*	93*	34*
COc1cc(/C=N/O)ccc1OCc1ccccc1Cl	2	-83	-166	-146	12*	122*	38*
Cc1cccc(NCc2ccc(O)c3ncccc23)c1	-4	44	79*	15	-1	x	x
COC(=O)c1cccc(NC(=O)c2cc3ccccc3o2)c1	-1	-148	-96	84*	3	x	x
COc1ccc(C(=O)NCCSc2ccccc2)cc1	x	-3	-17	x	0	x	x
COc1ccc2c3c(n(C)c2c1)[C@H](CO)N(Cc1ccccn1)CC31CCN(Cc2ccccn2)CC1	2	-25[16.7 µM]	x	-6	x	x	x
COC(=O)[C@@H]1[C@@H](C#N)C2(c3ccccc3-c3ccccc32)N(c2ccc(Cl)cc2)N1C#N	x	-362	12	x	12*	-16	19*
COCC(=O)Nc1ccc(OCc2ccccc2)cc1	x	-29	-135	-23	4	x	x
Cc1ccc(S(=O)(=O)N[C@@H]2C=C[C@H](CC(=O)N3CCC(Cc4ccccc4)CC3)O[C@@H]2CO)cc1	0	5[16.7 µM]	-19	1	x	x	x
COC(=O)c1ccc(C(=O)OC)c(NC2=NS(=O)(=O)c3ccccc32)c1	x	-95	x	x	-1	x	x
SMILES	F508del corr	Env fusion inh	PAX8 reporter	EWS-Fli block	FXN GAA850 act	GAA30 counter	GAA850 confirm
COC(=O)[C@]12C(=O)C(C)=C(O)[C@@]1(C)C(C)=CC1[C@@]34CC[C@@H](OC(C)=O)C(C)(C)C3C(C[C@]12C)OC4=O (some centres undefined)	-3	x	x	-2	8.8*	4	3
CCOC(=O)CS(=O)(=O)c1nc(-c2ccc(F)cc2)cc(C(F)(F)F)n1	x	x	x	x	21*	-77	-24
O=C(O)/C=C/c1ccc2ccccc2n1	x	-11	x	x	1	x	x
CC(C)Cc1cc(-c2ccco2)c(C#N)c(N)n1	x	x	x	x	8.2*	15	18*
O=C(c1cccnc1)N1CC2(C1)[C@@H](c1ccccc1)[C@H](CO)N2Cc1cccnc1	-3	10[16.7 µM]	5	7	x	x	x
CN1/C(=C\C(=O)Nc2ccc(Cl)cc2)C(C)(C)c2ccccc21	-3	-5	9	-6	1	x	x
COC(=O)CN1C(c2cccc(Cl)c2)=Nc2ccc(Cl)cc2C1c1ccccc1 (centres undefined)	x	56*	16	9	8.5*	39*	15*
CN1/C(=C\C(=S)NC(=O)c2ccccc2Cl)C(C)(C)c2ccccc21	x	34	2	7	3	x	x
COC(=O)/C(=C\c1ccc(O)cc1)c1nc2ccccc2[nH]1	2	-8	-37	-26	2	x	x
CCCN1C(=O)S/C(=C\c2ccc(N3CCOCC3)o2)C1=O	-1	-75	6	15	9.8*	95*	29*
CC(C)CC(NC(=O)OC(C)(C)C)c1cn([C@@H](CCCCNC(=O)OC(C)(C)C)C(=O)N2CCN(C(=O)OC(C)(C)C)CC2)nn1 (some centres undefined)	3	32	-6	5	4	x	x
CCOC(=O)[C@]12CCC=C1N(Cc1ccccc1)C(=O)[C@H](CC(=O)N1CCN(C(=O)c3ccco3)CC1)C2	1	17	45	-1	x	x	x
Cc1ccc(-c2cc(=O)c3cc(F)ccc3[nH]2)cc1	3	-14	-29	-55	4	x	x
Cc1ccc(C(=O)c2oc3ccccc3c2N)cc1	x	x	x	x	5	x	x
COc1ccc(C(CC(=O)c2ccc(C)cc2)C(C#N)C#N)cc1OC (centres undefined)	x	x	x	x	8.0*	39.3*	37.8*
Cn1c2ccccc2c(=O)c2ccc(C#CC3(N)CCCCC3)cc21	4	-114	-147	-86	10*	49*	46*
OC[C@H]1CC[C@@H]2O[C@H](CCc3ccc(C#CCc4ccccc4)cc3)[C@H](n3cc(-c4ccccc4)nn3)C[C@@H]2O1	-1	x	18	-8	x	x	x
O=C(Cc1ccccc1)Nc1ccc(NC(=O)c2ccco2)cc1	3	-23	-37	-84	7.9*	48*	22*
